This is an account of results in PubChem BioAssay (NCI).

Holding throughout (assay): NCI-60 one-dose screen, 48 h (100 = growth as untreated, 0 = no growth, -100 = all killed)
Holding throughout (details): 10 µM unless noted

Experiment [1] relates to SK-MEL-2 melanoma.
Experiment [2] concerns EKVX NSCLC.
Experiment [3] deals with SN12C renal.
For experiment [4], the system named is UO-31 renal.
The subject of experiment [5] is TK-10 renal.
Experiment [6] has as its system CAKI-1 renal.
For experiment [7], the system named is A498 renal.
The subject of experiment [8] is CCRF-CEM leukemia.
Experiment [9] has as its system MOLT-4 leukemia.
Experiment [10] deals with ACHN renal.

This is part of a sample that, as a whole, favours compounds with a hit. Of some 83,000 tested, about 20% had one in any assay.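 In brief: 96-well plates, 48 h treatment, single concentration, percent growth endpoint.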 Unmarked numbers belong to inactive results. The source made the active and inactive calls. How the source made its calls: active means growth percent below 10; inactive means the rest.

On to `N#Cc1c(N2CCOCC2)nc(=S)[nH]c1-c1ccco1`, for which the growth in [1] is 37.1%; in experiment [2], 48.8%; in experiment [3] it was 77.6%; in experiment [4], 66%; in experiment [5], 47.1%; in experiment [6], 58.2%. In addition, the growth was -1.37% (active) in experiment [7], 49.6% in experiment [8] and 64.5% in experiment [9].
With `COc1cc(OC)c(/C=C/C(=O)c2c(N)cc(OC)cc2OC)c(OC)c1`, the growth in experiment [1] was 12.4%; in experiment [2], 49.3%; in experiment [3] it was 37%; in [4] it was 43.7%; in [5], 44.3%; in [6], 12.3%. In addition, the growth in experiment [7] was -11.4% (active); in experiment [8], 12.3%; in experiment [9], 35.8%.
As for `O=C1CC(c2ccccc2)Cc2nc3ccc(Br)cc3cc21` (centres undefined), the growth was 45.2% in experiment [1]; 36.3% in experiment [2]; 32.2% in [3]; 41.4% in experiment [4]; 73.4% in experiment [5]; 30.7% in [6]. In addition, the growth is -12.4% (active) in experiment [7], 8.51% (active) in [8] and 10.5% in [9].
On to `CCCCC(CCCCCC(CCCC)C1NC(C)Cc2cc(OC)c(OC)cc21)C1NC(C)Cc2cc(OC)c(OC)cc21` (centres undefined), for which the growth in [1] is -81.9% (active); in experiment [2] it was -61.2% (active); in experiment [3], -21.3% (active); in experiment [4], -83.5% (active); in [5], -94.5% (active); in experiment [6], -63.9% (active). Moreover, the growth in experiment [7] was -12.3% (active); in [8], -43.3% (active).
On to `Cc1nc(-c2ccccc2)sc1CC#N`, for which the growth is 112% in experiment [1]; 101% in experiment [2]; 103% in experiment [3]; 106% in experiment [4]; 79.4% in experiment [5]; 97.6% in experiment [6]. Also, the results for the growth in [7], in experiment [8] and in experiment [9] were 85.6%, 102% and 93.5%, respectively.
As to `CCCCNC(=O)NS(=O)(=O)Cc1ccccc1`, the growth was 119% in experiment [1]; 122% in experiment [2]; 113% in [3]; 82.8% in experiment [4]; 118% in experiment [5]; 100% in experiment [6]. Besides, the growth in experiment [7] is 110%; in [8] it was 93.1%; in experiment [9] it was 97.5%.
As to `O=C(Nc1ccccc1)Nc1ccc(C(=O)/C=C/c2ccc(N3CCCC3)cc2)cc1`, the growth in [1] was 17.9%; in experiment [2], 74.2%; in experiment [3] it was 66.5%; in [4], 67.7%; in experiment [5] it was 102%; in experiment [6] it was 61.7%. The growth in experiment [7] was 45.9%; in experiment [8], 72.6%; in [9] it was 67.5%.
Consider `COC(=O)[C@H](CC(C)C)NC(=O)NC(=O)NC(=O)CI`, for which the growth was 78.8% in experiment [1]; 94.8% in experiment [2]; 76.5% in experiment [3]; -76.3% (active) in experiment [4]; 72.3% in experiment [5]; -69.2% (active) in experiment [6]. The results for the growth in [7], in experiment [8] and in [9] were 82.8%, -46.3% (active) and 4.18% (active), respectively.
As for `CC(C)C1=NOC(=O)C1=Cc1cn(-c2ccccc2)nc1-c1ccccc1`, the growth is 99.2% in [1]; 99.3% in experiment [2]; 79.2% in experiment [3]; 70.2% in [4]; 82.3% in experiment [5]; 57.7% in experiment [6]. The values for the growth in experiment [7] and in experiment [9] were 93.6% and 7.72% (active), respectively.
With `C/C=C/C1OC23CCCCC2C(C#N)(C(=N)O3)C1(C#N)C#N` (centres undefined), the growth in experiment [1] is 107%; in experiment [2], 106%; in experiment [3], 93.7%; in experiment [4], 76.2%; in experiment [5], 103%; in experiment [6], 81.2%. The growth in [7] was 118%; in [8], 81.2%; in [9], 95%.
On to `O=S(=O)(c1ccc(N/N=C\c2ccccc2Cl)cc1)c1ccc(N/N=C/c2ccccc2Cl)cc1`, for which the growth in experiment [1] was 89.1%; in experiment [2], 84.5%; in experiment [3] it was 87.2%; in experiment [4], 63.7%; in experiment [5], 110%; in experiment [6], 62.2%. In addition, the growth in experiment [7] was 94.2%; in experiment [8], 75.9%.
For `C=C(CC(=O)OC)C(C)=O`, the growth in experiment [1] was 118%; in experiment [2], 99%; in experiment [3] it was 100%; in experiment [4] it was 88.2%; in [5], 107%; in [7], 95.1%. Besides, the growth in experiment [8] is 118%; in [9] it was 95.2%.
As for `C[C@]12CCc3c(ccc4cc(O)ccc34)[C@@H]1CC[C@H]2O`, the growth was 101% in [1]; 56.9% in experiment [2]; 87.6% in [3]; 87.2% in [4]; 102% in experiment [5]; 87.8% in experiment [6]. Also, the growth in experiment [7] was 85%; in experiment [8] it was 90.4%.
For the compound `CCN(CC)CC(C)Nc1ccc(C)c2sc3ccccc3c(=O)c12` (centres undefined), the growth was 116% in experiment [1]; 81.8% in experiment [2]; 49.6% in [3]; 68.1% in experiment [5]; 37.8% in experiment [10]; 39.3% in experiment [6]. The values for the growth in [7] and in [8] were 60.1% and 34.4%, respectively.
Turning to `Nc1nc(Nc2ccccc2)c2ncn(Cc3ccc4c(c3)OCO4)c2n1`, the growth was 12.2% in experiment [1]; 48.7% in experiment [2]; 43% in experiment [3]; 49.3% in experiment [4]; 63.3% in [5]; 31.5% in experiment [6]. Besides, the growth in [7] is 39.8%; in experiment [8], 66.8%; in experiment [9], 13.4%.
